Screens (PubChem BioAssay)
Rab9 promoter act – qHTS Assay for Rab9 Promoter Activators; Huh7 Rab9 promoter-luciferase reporter, luminescence, 24 h; actives 2.8% (n = 320,000); AID 485297, 2010; Potency, µM (titrated, usually from 9.22 µM), for the others: at the highest dose activation, negative = inhibition, most hits filed as activators; also: % of control where 0% means no effect; nearly all actives have a fitted effect of over 60% in size
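Cell-based reporter: Huh7 stable for Rab9 promoter-driven luciferase, plated in reduced-serum medium with 10% FBS at 1500 cells/well, compound-treated 24 h at 37 °C, luminescence read after 10 min reagent.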
FLuc counter – qHTS profiling assay for firefly luciferase inhibitor/activator using purifed enzyme and Km concentrations of substrates (counterscreen for miR-21 project); Luciferin 4-monooxygenase (Photinus pyralis), P08659; Potency, µM (top dose mostly 57.5 µM), inactives show at the highest dose activity change, negative = inhibition, hits mostly inhibitors; purified FLuc, Km substrates, luminescence inhibition; AID 588342, 2011; actives 6.9% (n = 360,000);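 also: plate controls were vehicle for no effect and reference inhibitor for full effect; nearly all actives have a fitted effect of over 55% in size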
Target sequence (P08659 whole entry, looked up): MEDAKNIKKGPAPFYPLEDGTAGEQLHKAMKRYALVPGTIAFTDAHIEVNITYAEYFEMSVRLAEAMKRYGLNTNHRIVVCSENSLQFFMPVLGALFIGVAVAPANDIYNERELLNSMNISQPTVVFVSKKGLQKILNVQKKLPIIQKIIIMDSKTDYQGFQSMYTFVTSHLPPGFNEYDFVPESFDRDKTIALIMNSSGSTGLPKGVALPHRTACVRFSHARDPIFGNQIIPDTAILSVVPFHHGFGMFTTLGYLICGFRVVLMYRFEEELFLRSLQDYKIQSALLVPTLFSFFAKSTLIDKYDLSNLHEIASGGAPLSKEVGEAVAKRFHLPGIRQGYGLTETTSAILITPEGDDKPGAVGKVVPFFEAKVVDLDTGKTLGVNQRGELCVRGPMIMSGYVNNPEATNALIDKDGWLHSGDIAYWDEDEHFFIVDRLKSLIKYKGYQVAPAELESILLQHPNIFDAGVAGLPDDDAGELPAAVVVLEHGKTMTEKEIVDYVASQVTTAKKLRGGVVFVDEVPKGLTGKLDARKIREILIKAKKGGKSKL
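Purified P. pyralis luciferase, 10 nM final, with Km-level 10 uM D-luciferin and 10 uM ATP in 50 mM Tris acetate pH 7.5, 10 mM Mg acetate, 0.01% Tween-20, 0.05% BSA; 6-point qHTS titration about 60 µM downward; luminescence read.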
SMN2 splice enh – qHTS Assay for Enhancers of SMN2 Splice Variant Expression. HEK293 SMN2-luciferase splicing reporter, luminescence, 30-36 h. Potency, µM (highest dose often 46.1 µM), inactives show at the top dose activity change, positive = activation, most hits filed as activators. actives 2.8% (n = 210,000). AID 1458, 2008; also: % of control where 0% means no effect; nearly all actives have a fitted effect of over 55% in size
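qHTS luciferase splicing reporter: luminescence rises when SMN2 exon 7 is included in transfected HEK293 cells. Compound exposure lasted 30-36 h at 37C, with 4.5 mM final sodium butyrate as control, followed by a ONE-Glo read.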
NPC1 prom act – qHTS Assay for NPC1 Promoter Activators; Huh7 NPC1 promoter luciferase reporter, 24 h; Potency, µM (series often up to 9.22 µM), without a hit: top-dose activation, actives largely listed as activators; actives 2.4% (n = 320,000); AID 485313, 2010; also: % of control where 0% means no effect; nearly all actives have a fitted effect of over 60% in size
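Luciferase expression driven by the NPC1 promoter was measured in stably transfected Huh7 cells after a 24 h compound incubation, using a luciferase reagent and a luminescence read.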
ELG1 repair inh – qHTS screen for small molecules that inhibit ELG1-dependent DNA repair in human embryonic kidney (HEK293T) cells expressing luciferase-tagged ELG1; HEK293T ELG1-luciferase reporter, luminescence, 16 h; DNA damage induced by 5-fluorouridine; Potency, µM (top dose mostly 46.1 µM), without a hit: top-dose activity change, negative = inhibition, actives largely listed as inhibitors; actives 2.3% (n = 330,000); AID 504467, 2011; also: % is scaled to controls: 0 for no effect and ±100 for the full control effect; nearly all actives have a fitted effect of over 55% in size
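Quantitative HTS, concentration-response format. 2,000 cells/well co-treated with 5-fluorouridine and compound, 16 hr in 5% CO2 at 37 °C; ONE-Glo luminescence read after 30 min.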
ELG1 genotoxic – qHTS screen for small molecules that induce genotoxicity in human embryonic kidney (HEK293T) cells expressing luciferase-tagged ELG1; actives 1.3% (n = 330,000); Potency, µM (series often up to 46 µM), for the others: top-dose activity change, positive = activation, hits mostly activators; HEK293T ELG1-luciferase reporter, luminescence, 16 h; AID 504466, 2011; also: % of control where 0% means no effect; nearly all actives have a fitted effect of over 60% in size
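Reporter readout depends on ELG1 protein level, which increases with genetic stress. After 16 hr compound exposure at 37 °C, luciferase activity was quantified using ONE-Glo.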
The depositor's hits bear a star; u = inconclusive; x = no result given; [ ] = dose if it differs, or a comment. Only some compounds are listed: those with a hit (about 9.3% of all), similar ones and a draw of the others. Calls follow the shape of the dose curve; as a rule, active = well fitted curve in the direction sought with a large enough effect; inconclusive = small, poorly fitted or top-dose-only effect, or another doubt; inactive = no such curve, though single readings can be large; an effect the other way counts as inactive or inconclusive. Potency is read from the fitted curve at half-maximal effect.

SMILES	Rab9 promoter act	FLuc counter	SMN2 splice enh	NPC1 prom act	ELG1 repair inh	ELG1 genotoxic
CC(=O)C(CC(=O)N1CCCc2ccccc21)C(=O)Nc1ccc(F)cc1 (configuration not stated)	-5.2%	1.5%	-3.7%	-2.8%	-1.7%	0.7%
COc1ccccc1-c1cc(-c2cc(Cl)ccc2O)n[nH]1	-1.4%	2.4%	15.4%	1.6%	u	2.8%
COc1ccc(-c2cnc3c(-c4ccc(F)cc4)cnn3c2N)cc1	0.316µM*	0.601µM*	x	0.398µM*	u	u
COc1ccc(-c2cc3nc[nH]c(=O)c3s2)cc1	2.82µM*	3.79µM*	12.6µM*	u	u	4.11µM*
COc1ccc2oc3ccccc3c(=O)c2c1	-0.2%	2.5%	x	-3.2%	-10.9%	-7.0%
O=C(CN(Cc1cccs1)C(=O)CSc1nnc(COc2ccccc2)o1)NC1CCCCC1	1.0%	1.2%	-16.2%	-1.5%	18.4µM*	-7.9%
Cn1c(=O)oc2cc(S(=O)(=O)CCC(=O)N3CCN(c4cccc(Cl)c4)CC3)ccc21	x	-1.9%	x	x	x	x
Cc1nc(N)sc1N=Nc1ccc(Br)cc1	1.26µM*	4.26µM*	u	2.24µM*	u	u
Cc1ccccc1Nc1nc(N)c2ccccc2n1	0.501µM*	1.69µM*	3.55µM*	0.708µM*	u	u
CC(C)CNC(=O)COC(=O)Cc1ccc(Cl)cc1	0.3%	2.5%	3.0%	-3.3%	5.9%	-1.8%
O=C1C=C(Nc2ccccc2C(=O)O)c2ccccc2C1=O	-4.1%	u	x	-6.8%	25.9µM*	-14.6%
O=C(Cn1cc(C(=O)c2ccncc2)c(=O)c2cc(F)ccc21)Nc1ccc(Cl)cc1	x	6.0%	x	x	x	x
O=C(c1cccs1)N1CCCC(c2nc3c(nnn3Cc3ccccc3Cl)c(=O)[nH]2)C1 (configuration not stated)	2.8%	0.5%	x	-0.7%	-0.8%	0.7%
Oc1ccc(F)cc1-c1cc(-c2ccc3c(c2)OCCO3)n[nH]1	1.78µM*	2.39µM*	12.6µM*	3.16µM*	u	u
Cc1cc(C)c[n+](C(C)C(=O)c2ccc(Cl)cc2)c1 (configuration not stated)	1.0%	0.4%	x	-4.9%	0.9%	-3.0%
Cc1ccc(S(=O)(=O)NNC(=O)C2CC=CCC2C(=O)O)cc1 (configuration not stated)	-13.8%	4.7%	u	0.3%	17.3%	2.1%
COc1ccc(/C=C/C(=O)c2oc3ccc(F)cc3c2C)cc1	0.8%	9.53µM*	-35.5%	11.2%	u	2.6%
CC(C)n1nnnc1SCC(=O)c1ccc2c(c1)OCCO2	3.55µM*	4.78µM*	-9.0%	3.55µM*	u	10.5%
COc1ccc(N=Nc2[nH]c3ccc(C)cc3c2O)cc1	24.2%	-11.2%	0.0%[1.84 µM]	7.2%	u	13.1%
COc1ccc(CNc2cc(NCCCO)c([N+](=O)[O-])c3nonc23)cc1	-6.9%	2.6%	-61.7%	-1.6%	20.6µM*	-10.0%
Cc1ccccc1-c1nc(CN2CCC(C(=O)NCc3ccc(F)cc3)CC2)c(C)o1	x	-14.3%	-5.9%	x	x	x
O=C(Nc1cnn(Cc2ccc(Cl)cc2)c1)c1ccc([N+](=O)[O-])cc1	-4.6%	-1.1%	-31.4%	-2.8%	20.6µM*	-7.4%
CCN1/C(=C\C=C(C(C)=O)C(C)=O)Sc2ccccc21	-1.9%	-17.9%	17.0%	-7.6%	u	18.9%
CCOc1ccc(CN2C(=O)c3ccccc3Sc3ccc(C(=O)N4CCN(C)CC4)cc32)cc1	x	-12.2%	3.5%	x	x	x
COc1ccc(S(=O)(=O)N2CCCC(C(=O)NCC3CCCO3)C2)cc1OC (configuration not stated)	0.0%	-0.5%	x	-2.2%	3.5%	-4.1%
SMILES	Rab9 promoter act	FLuc counter	SMN2 splice enh	NPC1 prom act	ELG1 repair inh	ELG1 genotoxic
COc1ccc(/C=N/N2C(=N)SCC2=O)cc1	18.8%	3.38µM*	x	u	u	u
COc1ccc(C(=O)Nc2cccc(C(=O)NCc3ccco3)c2)cc1	17.0%	12µM*	x	18.5%	-4.2%	1.6%
COc1ccccc1CNc1nc2nc(C)c(Cl)c(C)n2n1	x	-5.4%	u	x	x	x
C=CCNC(=O)c1cc(-c2ccc3c(c2)OCO3)on1	0.562µM*	2.13µM*	x	0.447µM*	u	u
Cc1cc(C(=O)COC(=O)c2ccc(O)cc2O)c(C)n1C(C)C	3.55µM*	4.78µM*	x	3.55µM*	-18.8%	12.5%
N/C(=N\OC(=O)CC1CCCCC1)c1cccc([N+](=O)[O-])c1	-3.5%	6.01µM*	-27.0%	-0.7%	17.0%	2.3%
CCc1cccc(C)c1NC(=O)CCCn1nc(C)c2sc3ccccc3c2c1=O	x	-10.5%	x	x	x	x
O=C(Nc1cc2c(cc1Cl)OCCCO2)c1ccccc1	2.82µM*	13.5µM*	11.2µM*	u	u	6.31µM*
O=C(Nc1ccc2c(c1)OCCO2)NC1CCCCC1	0.562µM*	3.79µM*	10µM*	0.631µM*	u	1.64µM*
COC(=O)CCn1nnc(-c2ccc(C)cc2)n1	3.0%	16.9µM*	19.3%	-2.0%	u	u
CCOC(=O)N1[C@@H]2C=C(C)[C@@H]2[C@@H]2[C@@H](C)C(=O)N21	-3.7%	-0.5%	2.1%	-3.5%	-2.7%	0.1%
CCc1ccc(NC(=O)C(=O)c2cn(CC(=O)N3CCCCC3)c3ccccc23)cc1	-2.4%	9.53µM*	3.0%	0.2%	u	-1.8%
CCC(C)c1ccc(NC(=O)C2=CC=CN3CCS(=O)(=O)N=C23)cc1 (configuration not stated)	u	2.13µM*	x	18.7%	u	u
COc1ccc(NC(=O)Cn2nc(-c3ccncc3)ccc2=O)cc1Cl	x	0.1%	x	x	x	x
CC(C)(C)[C@H]1C=C(C(=O)N2CCN(Cc3ccc4c(c3)OCO4)CC2)O[C@@H](OCc2ccc(CO)cc2)C1	-2.5%	0.2%	x	-1.0%	5.17µM*	-8.1%
COc1ccc2c(c1)C(c1ccccc1)NC(=O)C2 (configuration not stated)	-2.7%	0.1%	x	0.2%	7.0%	0.7%
COc1cc(CNCc2ccccn2)ccc1OCc1ccc(Cl)c(Cl)c1	13.5%	16.9µM*	7.0%	10.7%	u	9.8%
Cc1c(C(=O)NCc2ccc3c(c2)OCO3)oc2ccc(S(=O)(=O)N3CCCCCC3)cc12	x	1.9%	-33.2%	x	x	x
COc1ccc(-c2cn3c(C)c(C(=O)NCCN4CCOCC4)sc3n2)cc1	0.0%	u	-6.0%	-4.1%	1.8%	2.5%
Oc1ccc(COC2CCN(Cc3ccccc3)C2)c2cccnc12 (configuration not stated)	-23.5%	0.0%	x	-30.2%	x	x
